For 7 compounds, Potency and activity, negative = cell killing results are on record in PubChem BioAssay (NCATS).

Records with an inconclusive call do not appear. A number with no mark means an inactive call. Calls of active or inactive are those of the source. Calls come from the whole dose curve; as a rule, active = well fitted curve in the direction sought with a large enough effect; inconclusive = small, poorly fitted or top-dose-only effect, or another doubt; inactive = no such curve, though single readings can be large; an effect the other way counts as inactive or inconclusive.

Assay [1] relates to MCC-13. The experiment in a line: qHTS assay to identify novel small-molecules to repurpose for Merkel cell carcinoma treatment (AID 1296009). Note: nearly all actives have a fitted effect of over 60% in size. As to conditions: MCC and control cell lines, CellTiter-Glo viability, 72 h; series mostly up to 46 µM. Summed up:
(§1)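 Dose-response viability screen; 72 hr exposure at 37 degree celsius; CellTiter-Glo added, 10 min room temperature, luminescence read; RLUs scaled between no-cell and DMSO wells.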
A general note: In qHTS, concentration-response curves come from the screen itself.

The subject of assay [2] is MKL-1. Described as above. As to conditions: MCC and control cell lines, CellTiter-Glo viability, 72 h; series mostly up to 46 µM. Put shortly:
as §1
On the technique in general: Cellular ATP, detected with luciferase, serves as a proxy for viable cell number.

Assay [3] relates to MKL-2. The description is as above. As to conditions: MCC and control cell lines, CellTiter-Glo viability, 72 h; series mostly up to 46 µM. Summed up:
as §1

For assay [4], the system named is UISO. The assay is described as above. As to conditions: MCC and control cell lines, CellTiter-Glo viability, 72 h; series mostly up to 46 µM. Put shortly: as §1
Assay [5] relates to WaGa. The description is as above. The note with it: MCC and control cell lines, CellTiter-Glo viability, 72 h; series mostly up to 46 µM. Summed up: as §1
The subject of assay [6] is C33A. In words: Primary qHTS to identify gynecologic anti-cancer compounds using libraries of approved drugs and bioactive compounds (AID 1345084). Note: nearly all actives have a fitted effect of over 55% in size. The note with it: Gynecologic cancer cell panel viability, ATPlite luminescence, 48 h; series mostly up to 57.5 µM. Put shortly:
(§2)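 ATP-based viability (ATPlite), 1,000 cells/well, 16 h pre-incubation, 48 h compound at 37 C, 5% CO2, 15 min RT before read.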

Assay [7] deals with CAOV3. The description is as above. The note with it: Gynecologic cancer cell panel viability, ATPlite luminescence, 48 h; series mostly up to 57.5 µM. Summed up: as §2
The subject of assay [8] is Hek293T. Described as above. The note with it: Gynecologic cancer cell panel viability, ATPlite luminescence, 48 h, control line for the selectivity index; series mostly up to 57.5 µM. Put shortly: as §2
Assay [9] deals with JEG-3. Described as above. The note with it: Gynecologic cancer cell panel viability, ATPlite luminescence, 48 h; series mostly up to 57.5 µM. Put shortly:
as §2

For assay [10], the system named is OV90. Described as above. As to conditions: Gynecologic cancer cell panel viability, ATPlite luminescence, 48 h; series mostly up to 57.5 µM. Summed up:
as §2

The subject of assay [11] is PA-1. The assay is described as above. As to conditions: Gynecologic cancer cell panel viability, ATPlite luminescence, 48 h; series mostly up to 57.5 µM. Put shortly:
as §2

The subject of assay [12] is SKOV3. Described as above. As to conditions: Gynecologic cancer cell panel viability, ATPlite luminescence, 48 h; series mostly up to 57.5 µM. Summed up: as §2
In assay [13] the test system is Tov112D. The description is as above. The note with it: Gynecologic cancer cell panel viability, ATPlite luminescence, 48 h; series mostly up to 57.5 µM. Put shortly: as §2
Assay [14] can be described thus: Drug repurposing screens with cells derived from glioblastoma tumor samples (AID 1345199). Note: nearly all actives have a fitted effect of over 40% in size. As to conditions: GBM patient neurospheres viability, ATP luminescence, 48 h. Put shortly:
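Primary testing used CD133+ neurospheres from four GBM patients, seven concentrations, 48 h exposure and ATP-based viability; confirmation added three slower-growing patient lines.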

The subject of assay [15] is CASKI. The experiment in a line: Primary qHTS to identify gynecologic anti-cancer compounds using libraries of approved drugs and bioactive compounds (AID 1345084). Note: nearly all actives have a fitted effect of over 55% in size. As to conditions: Gynecologic cancer cell panel viability, ATPlite luminescence, 48 h; series mostly up to 57.5 µM. Summed up: as §2
In assay [16] the test system is Es-2. The assay is described as above. As to conditions: Gynecologic cancer cell panel viability, ATPlite luminescence, 48 h; series mostly up to 57.5 µM. Summed up: as §2
Assay [17] deals with HeLa. The description is as above. The note with it: Gynecologic cancer cell panel viability, ATPlite luminescence, 48 h; series mostly up to 57.5 µM. Summed up:
as §2

Assay [18] deals with Tov-21-G. The assay is described as above. The note with it: Gynecologic cancer cell panel viability, ATPlite luminescence, 48 h; series mostly up to 57.5 µM. Summed up: as §2
Assay [19] has as its system MCC-26. In words: qHTS assay to identify novel small-molecules to repurpose for Merkel cell carcinoma treatment (AID 1296009). Note: nearly all actives have a fitted effect of over 60% in size. As to conditions: MCC and control cell lines, CellTiter-Glo viability, 72 h; series mostly up to 46 µM. Summed up:
as §1

Where [20] appears, read: at 46.1 µM (top of the series), tumour line C.
[21] abbreviates: at 45.9 µM (top of the series), tumour line B.
Setting [22] is: at 45.9 µM (top of the series), tumour line D.
Setting [23] is: at 46 µM (top of the series), tumour line A.
% is set by controls: 0 for no effect and ±100 for the full control effect; potency is the fitted concentration of half-maximal effect.

As to `CCN(CC)CCNC(=O)c1c(C)[nH]c(/C=C2\C(=O)Nc3ccc(F)cc32)c1C`, the Potency in assay [1] is 23.7 µM (active); in assay [2], 2.99 µM (active); in assay [3], 2.99 µM (active); in assay [4], 11.9 µM (active); in [5], 11.9 µM (active); in [7] it was 25.1 µM (active). Further, the Potency in assay [10] is 10 µM (active); in assay [11] it was 10 µM (active); in [12], 8.91 µM (active); in assay [14] (tumour line A), 11.2 µM (active); in assay [14] (tumour line D) it was 28.2 µM (active). The Potency entry in assay [6], in assay [8], in assay [9] and in assay [13] was “inactive” each time. Also, in assay [14] (setting [20]), the activity, negative = cell killing was 3.12%.

As for `CC1=C(CC(=O)O)c2cc(F)ccc2/C1=C\c1ccc(S(C)(=O)=O)cc1`, the Potency result in assay [1], in [2], in [6], in assay [7], in assay [15] and in assay [16] was “inactive” each time. In addition, the Potency entry in assay [17], in assay [8], in assay [9], in [10], in assay [11] and in assay [12] was “inactive” throughout. Besides, the Potency entry in [18] and in [13] was “inactive” throughout. Moreover, the activity, negative = cell killing is -11.4% in assay [14] (setting [21]), -18.4% in [14] (setting [22]), -33% in [14] (setting [23]) and 4.54% in assay [14] (setting [20]).

In the case of `CN(C)CCCN1c2ccccc2Sc2ccc(Cl)cc21`, the Potency in assay [2] is 23.7 µM (active); in [5], 26.6 µM (active); in [14] (tumour line A), 3.98 µM (active); in [14] (tumour line B) it was 15.8 µM (active); in [14] (tumour line D) it was 20 µM (active). The activity, negative = cell killing in [14] (setting [20]) is -4.19%.

As to `OCCN1CCN(CCCN2c3ccccc3Sc3ccc(Cl)cc32)CC1`, the Potency was 26.6 µM (active) in assay [4]; 20 µM (active) in [6]; 25.1 µM (active) in [7]; 25.1 µM (active) in assay [15]; 15.8 µM (active) in assay [10]; 28.2 µM (active) in [12]. Further, the Potency was 25.1 µM (active) in assay [13], 3.16 µM (active) in assay [14] (tumour line A), 8.91 µM (active) in [14] (tumour line B) and 10 µM (active) in [14] (tumour line D). Besides, in assay [17], the Potency entry is “inactive”. In addition, the activity, negative = cell killing in assay [14] (at 20 µM (top of the series), tumour line C) is -18%.

`NC1[C@H]2CN(c3nc4c(cc3F)c(=O)c(C(=O)O)cn4-c3ccc(F)cc3F)C[C@@H]12` (stereo partly specified): the Potency entry in [19], in [15], in assay [9], in [10] and in [13] was “inactive” each time. In addition, the Potency in assay [4] is 26.6 µM (active); in assay [5] it was 21.1 µM (active). In [14] (setting [21]), the activity, negative = cell killing is -29.1%.

For the compound `O=c1cc[nH]c(=S)[nH]1`, the Potency result in assay [1], in [2], in assay [3], in assay [4], in assay [5] and in assay [6] was “inactive” in each case. Also, the Potency entry in assay [7], in assay [15], in assay [16], in [17], in [8] and in [9] was “inactive” in each case. For the same compound, the Potency entry in [10], in assay [11], in assay [12], in assay [18] and in assay [13] was “inactive” each time. In addition, the activity, negative = cell killing in assay [14] (setting [21]) was -6.45%; in [14] (setting [22]), -10.9%; in [14] (setting [20]) it was -27.1%.

Turning to `O=C1NS(=O)(=O)c2ccccc21`, the Potency result in [1], in [2], in assay [3], in [4], in [5] and in assay [6] was “inactive” each time. Also, the Potency entry in assay [7], in assay [15], in assay [16], in assay [17], in assay [8] and in assay [9] was “inactive” each time. Besides, the Potency result in assay [10], in assay [11], in [12], in assay [18] and in assay [13] was “inactive” throughout. The activity, negative = cell killing in assay [14] (setting [21]) is -3.37%; in [14] (setting [22]), -3.92%; in assay [14] (setting [23]), -6.92%; in [14] (setting [20]), -6.41%.
